High-throughput results (PubChem)
aSyn 5UTR act: Activators working through SNCA 5'UTR binding (MLPCN). alpha-synuclein 5'UTR reporter, activators screen. activity score, % (tested at 7.5 µM), hits read low. 7.1% of 300,000 active; in the data active = activity score below about -60%
Large screens that a line does not name were inactive. Only a sample is shown.

Cc1csc(NC(=O)Cc2ccccc2Cl)n1	aSyn 5UTR act -99
CC1(C)Cc2c(sc3ncnc(NNC(=S)NCc4ccccc4)c23)CO1	none
N#Cc1nc(COc2cccc(Cl)c2)oc1NCc1ccco1	aSyn 5UTR act -105
COc1ccc(NC(=S)Nc2ccc(C)c(Cl)c2)cc1OC	aSyn 5UTR act -62
S=c1[nH]nc(-c2ccc(Cl)cc2Cl)n1-c1ccccc1	aSyn 5UTR act -198.9
CCc1ccccc1NC(=O)c1ccc(-n2c(C)ccc2C)cc1	aSyn 5UTR act -98
Cc1ccc(C(=O)N/N=C/c2c(O)ccc3ccccc23)cn1	none
COc1ccc(NC(=S)N/N=C/c2ccc(F)cc2)cc1OC	aSyn 5UTR act -73
COc1ccc2c(=O)c(-c3ccc(OC)c(OC)c3)coc2c1	aSyn 5UTR act -97
Cn1c(-c2ccccc2)cnc1SCC(=O)N1CCCCC1	none
CCS(=O)(=O)n1nc(-c2ccc(Cl)cc2)nc1SC	aSyn 5UTR act -70
O=C(Cc1cccs1)NCc1cccc(Cl)c1	aSyn 5UTR act -88.5
CC(=O)Nc1ccc(-c2csc(NC(=O)c3ccc(C)o3)n2)cc1	aSyn 5UTR act -83
Cc1cc(C)nc(SCC(=O)NC2=NN=C(c3ccc(Br)cc3)CS2)n1	aSyn 5UTR act -74
Cc1cn(CCC(=O)Nc2ccc(N3CCOCC3)cc2)c2ccccc12	aSyn 5UTR act -128
COC(=O)C(C)N1C(=O)S/C(=C/c2cc(C)n(C(C)C)c2C)C1=O (centres undefined)	aSyn 5UTR act -127
O=[N+]([O-])c1ccc(-c2nc3ccc([N+](=O)[O-])cc3[nH]2)cc1	aSyn 5UTR act -143
Oc1ccc(Cl)cc1N=Nc1ccccc1	aSyn 5UTR act -70
CCc1ccc2oc(C(=O)Nc3cccnc3)c(C)c2c1	aSyn 5UTR act -220
CCOCCCn1c(SCc2nc3ccccc3s2)nc2ccccc2c1=O	aSyn 5UTR act -78
Nc1ccc2nc(SCC(=O)c3ccccc3)sc2c1	aSyn 5UTR act -75
COc1cc(/C=C2\SC(=S)N(CCC(=O)NC3CCCC3)C2=O)cc(OC)c1OC	aSyn 5UTR act -71
COC(c1ccccc1)c1nnc(CCC(=O)N(C)Cc2cccc(-n3cccn3)c2)o1 (centres undefined)	aSyn 5UTR act -72
COc1ccc(/C=C2\SC(=S)N(CCCC(=O)NNC(=O)c3ccccc3O)C2=O)cc1	none
COc1ccc2oc(C(=O)c3ccccc3)c(N)c2c1	aSyn 5UTR act -174.5
COCCN=c1scc(-c2cccs2)n1/N=C(\C)c1ccco1	aSyn 5UTR act -153
COc1ccccc1CNC(=O)CSc1ccsc1[N+](=O)[O-]	aSyn 5UTR act -113.8
COc1ccc2cc(C(=O)NCCc3ccccc3)[nH]c2c1	aSyn 5UTR act -172
O=C(NNc1ncnc2c1cnn2-c1cccc(Cl)c1)c1ccco1	aSyn 5UTR act -158
COC(=O)/C(C#N)=C/c1c(N2CCN(c3ccccc3)CC2)nc2ccccn2c1=O	aSyn 5UTR act -65
COc1ccccc1OCCn1nnc2ccccc21	aSyn 5UTR act -101
O=C(/C=C/c1ccc2c(c1)OCO2)Nc1ccc(Cl)cn1	aSyn 5UTR act -109.6
Nn1c(-c2cccs2)nc2sc3c(c2c1=O)CCCC3	aSyn 5UTR act -149
Brc1ccc(C2C3=C(Nc4ncnn42)c2ccccc2OC3c2ccncc2)cc1 (centres undefined)	none
C/C(=N\OC(=O)c1cccc(C)c1)c1sc(-c2ccccc2)nc1C	aSyn 5UTR act -146.9
CCCCCOc1ccc(Br)cc1/C(C)=N/NC1=NCCN1	none
COc1ccccc1NC(=O)C(C/C=C(\C)Cl)C(C)=O (centres undefined)	aSyn 5UTR act -73
Cc1cc(C(=O)CN2CCCC(C)C2)c(C)n1-c1ccc(F)cc1 (centres undefined)	aSyn 5UTR act -126
O=C(Nc1nc2ccccc2[nH]1)C1CCCC1	aSyn 5UTR act -80
COc1cc(NS(=O)(=O)c2ccc(C)cc2)c2ncccc2c1	none
Clc1ccc(-c2cc3ccccc3[nH]2)cc1	aSyn 5UTR act -217.6
Cc1ccc(-c2nnc(-c3ccc(Br)cc3)o2)o1	aSyn 5UTR act -135
Brc1ccc2nc(-c3c[nH]c4ccccc34)cn2c1	aSyn 5UTR act -164
N#C/C(=N\Nc1ccccc1[N+](=O)[O-])C(=N)N1CCCCC1	aSyn 5UTR act -112
COc1cc(C(C#N)N2N=C(c3ccccc3)CC2c2ccccc2)ccc1O (centres undefined)	aSyn 5UTR act -142
Nc1nonc1-n1nnc(C(=O)N/N=C/c2cc(Br)ccc2O)c1CNc1ccccc1	none
O=C(NC1CCCCC1)c1cc(-c2ccc(O)cc2)on1	aSyn 5UTR act -152.6
CCc1ccc(OCC(=O)O/N=C(\N)c2ccccn2)cc1	aSyn 5UTR act -91.3
Cc1cccc2c1cnn2C(=O)Nc1ccc(Br)cc1F	aSyn 5UTR act -156.3
COc1cc2c(cc1NC(=O)c1cccc(F)c1)CCCC2	aSyn 5UTR act -75.7
CSc1ccc(C2NC(=O)c3ccccc3N2)cc1 (centres undefined)	aSyn 5UTR act -126
CCc1ccc(Nc2nnc(SCC(=O)Nc3cccnc3Cl)s2)cc1	aSyn 5UTR act -64
